GALK inhibitor = inhibits human galactokinase. Potency, µM (top dose mostly 57.5 µM), for the others: at the highest dose activity, negative = inhibition, usual class: inhibitors. AID 1347072. 44,000 tested, under 10 active. recombinant GALK, Kinase-Glo ATP luminescence, 1 h;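 note: plate controls were full GALK reaction for no effect and reaction lacking GALK for full effect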
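Luminescent ATP-depletion readout (Kinase-Glo Plus) after 1 h room-temperature incubation of human GALK (5 nM) with galactose 100 µM and ATP 35 µM, pH 8.0 HEPES/Mg2+ buffer; compounds tested in qHTS format.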
NTMT1 inhibitor = NTMT1 methyltransferase inhibition; 59,000 compounds, 2.5% hits; Potency, µM (top dose mostly 114 µM), without a hit: top-dose activity change, negative = inhibition, hits mostly inhibitors; NTMT1 MTase-Glo SAH luminescence, purified enzyme; Q9BV86;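 note: potency is the fitted concentration of half-maximal effect; plate controls were DMSO vehicle for no effect and no enzyme for full effect; nearly all actives have a fitted effect of over 65% in size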
GALC G270D up = galactocerebrosidase G270D activity enhancement, cell-based; P54803; 145M-Twi-hGALC-G270D cells (Twitcher mouse brain line with human GALC G270D), HMU-beta-Gal fluorescence, 48 h; Potency, µM (titrated, usually from 57.5 µM), actives largely listed as activators; 45,000 compounds, 0.1% hits; note: potency is the fitted concentration of half-maximal effect; 0% is about no effect; nearly all actives have a fitted effect of over 65% in size
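Fluorescence readout: HMU-β-gal cleavage by mutant GALC (0.1 mM final, citrate/phosphate pH 5.2 with 1 mg/mL taurocholate), stopped with carbonate/bicarbonate plus Triton X-100. Cells: murine Twitcher 145M-Twi expressing human G270D GALC; qHTS for activators.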
B2AR arrestin ag = agonists recruiting beta-arrestin to human beta2-adrenergic receptor | P07550 | HTLA Tango cells, beta-arrestin recruitment, luciferase luminescence, 18 h | Potency, µM (titrated, usually from 46.1 µM), actives largely listed as activators | 44,000 tested, under 10 active;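 note: potency is the fitted concentration of half-maximal effect; 0% = DMSO and full agonism = EC100 isoproterenol or metaproterenol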
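Ligand-induced beta-arrestin recruitment to recombinant beta2-AR is measured via a tTA-driven luciferase reporter in Tango cells after 18 hr compound exposure at 37 degrees C. Concentrations span up to 46 microM.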
TSG101-PTAP inh = blocks PTAP binding to human TSG101, validation; Q99816; Fluorescence polarization, FITC-PTAP peptide/Tsg101, 20 min; Potency, µM (highest dose often 115 µM), most hits filed as inhibitors; 44,000 tested, under 10 active; AID 1347069; note: potency is the fitted concentration of half-maximal effect; 0% is about no effect
Target sequence (Q99816 whole entry, looked up): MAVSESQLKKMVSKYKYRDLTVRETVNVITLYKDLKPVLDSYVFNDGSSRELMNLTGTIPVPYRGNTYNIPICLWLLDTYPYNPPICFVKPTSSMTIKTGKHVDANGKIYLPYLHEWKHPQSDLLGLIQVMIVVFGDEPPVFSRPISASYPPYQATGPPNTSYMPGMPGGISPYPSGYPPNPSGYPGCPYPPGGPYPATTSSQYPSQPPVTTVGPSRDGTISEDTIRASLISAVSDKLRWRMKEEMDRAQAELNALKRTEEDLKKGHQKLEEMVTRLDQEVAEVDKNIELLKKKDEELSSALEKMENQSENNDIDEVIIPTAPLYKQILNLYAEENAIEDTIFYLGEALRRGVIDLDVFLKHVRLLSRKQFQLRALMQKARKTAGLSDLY
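Compounds pinned into 10 uM Tsg101 binding domain, then 50 nM FITC-PTAP peptide added in pH 7.5 HEPES buffer; FP read after 20 min, room temperature. Total S+P intensity flags fluorescent compounds; active cut-off <25 µM, efficacy <60%.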
FH mod = Identification of activators of human fumarate hydratase by quantitative high-throughput screening; FH coupled MDH/diaphorase resazurin fluorescence, 15 min; AID 1347055, 2019; Potency, µM (top dose mostly 79.9 µM), inactives show at the top dose activity change, negative = inhibition, hits mostly inhibitors; Fumarate hydratase, mitochondrial (Homo sapiens), P07954; 54,000 compounds, 0.22% hits; note: potency is the fitted concentration of half-maximal effect; % is set by controls: 0 for no effect and ±100 for the full control effect; the screen sought activators but most active calls are inhibition curves; nearly all actives have a fitted effect of over 45% in size
Starred values were filed as active, the others as inactive; i = inactive; ? = inconclusive; nt = no result shown; [ ] = dose if it differs, or a comment. Shown is part of a subset that was picked to be rich in hits. Calls come from the whole dose curve; as a rule, active = well fitted curve in the direction sought with a large enough effect; inconclusive = small, poorly fitted or top-dose-only effect, or another doubt; inactive = no such curve, though single readings can be large; an effect the other way counts as inactive or inconclusive.

SMILES	GALK inhibitor	NTMT1 inhibitor	GALC G270D up	B2AR arrestin ag	TSG101-PTAP inh	FH mod
Nc1ncnc2c1ncn2[C@@H]1O[C@H](CO)[C@@H](O)[C@@H]1O	nt	-9%	nt	nt	nt	0%[53.3 µM]
N[C@H](Cc1ccccc1)C(=O)Nc1ccc(Cl)cc1C(=O)c1ccc[nH]1	nt	28µM*	nt	nt	nt	nt
Cc1ccc(S(=O)(=O)Nc2ccc(C(=O)Nc3nc(-c4ccccc4)cs3)cc2Cl)cc1	nt	-1%	nt	nt	nt	nt
COc1cc(OC)cc(C(=O)Nc2ccc3c(c2)OCCO3)c1	3%	32µM*	i	i	i	-7%
Nc1ccc(O)c(C(=O)O)c1	nt	40µM*	i	nt	nt	?
CC(=O)OC[C@]12[C@H](OC(C)=O)C(=O)[C@@H]3[C@@H](OC(C)=O)[C@@]14O[C@@]3(C)COC(=O)c1cccnc1[C@@H](C)[C@H](C)C(=O)O[C@@H]([C@H](O)[C@@H]2OC(C)=O)[C@]4(C)O	nt	6%[12.6 µM]	nt	nt	nt	8%[20.6 µM]
CCCc1ccc(S(=O)(=O)N2CCC(c3nnc(-c4cccc(C)c4)o3)CC2)cc1	7%	79µM*	i	i	i	?
COc1cc(Nc2nc(-c3ccncc3)nc3ccccc23)ccc1Cl	nt	-13%	nt	nt	nt	nt
c1cncc(-c2ccc(CNc3nc(N4CCOCC4)nc4ccccc34)cc2)c1	nt	-12%[57.5 µM]	nt	nt	nt	nt
COc1ccc(-c2coc3c2c(C)cc2oc(=O)c(CC(=O)O)c(C)c23)cc1	-2%	-16%	i	i	i	?
CCCCCCCCCCCCCCCC[N+](C)(C)CC	nt	25µM*	i	nt	nt	-4%[53.3 µM]
CC(=O)Nc1sc2c(c1Br)CCNC2	nt	15%	nt	nt	nt	nt
CC(C)(C)OC(=O)N1CCN(c2ccc(NCc3ccc(-c4ccc(C#N)cc4)o3)cc2)CC1	nt	12%	nt	nt	nt	nt
Cc1ccc(-c2cc(C(=O)Nc3ccc(S(=O)(=O)NCc4nccs4)cc3)c3ccccc3n2)cc1C	nt	10%[57.5 µM]	nt	nt	nt	nt
O=C(Nc1ccccc1Br)N[C@@H]1CCN(c2ccc(C(F)(F)F)cn2)C1	nt	1%	nt	nt	nt	-17%[53.3 µM]
CN(C)CCCNc1c2ccccc2nc2c1[nH]c1ccccc12	nt	35µM*	nt	nt	nt	8%
Cc1ccc(Cn2c(=O)n(CCCCC(=O)NCc3ccccc3Cl)c(=O)c3ccccc32)cc1	1%	12%	i	i	i	-1%
Cc1ccc(S(=O)(=O)Nc2cccnc2C(=O)Nc2nc(-c3ccccc3)cs2)cc1	nt	23%	nt	nt	nt	nt
O=C(O)c1ccc(Nc2nc3ccccc3n3cnnc23)cc1	6%	13µM*	i	i	i	?
CCCCc1ccc(-n2nc3cc(C)c(NC(=O)Cc4ccccc4)cc3n2)cc1	0%	79µM*	i	i	i	3%
O=C(Nc1ccc(N2CCOCC2)c(F)c1)Nc1nnc(-c2ccncc2)s1	nt	-2%[57.5 µM]	nt	nt	nt	nt
Cc1ccc(CN2COc3ccc4c(C)cc(=O)oc4c3C2)cc1	2%	-3%	25µM*	i	i	-4%
CSc1ccc(/C=C/c2nc3ccccc3n2S(=O)(=O)c2ccc(F)c(C)c2)cc1	10%	16µM*	i	i	i	-20%
O=C(Nc1ccccc1F)c1ccc2c(Cl)c3c(nc2c1)CCC3	3%	25µM*	i	i	i	?
O=S(=O)(Nc1cccc(F)c1)c1ccc2[nH]c3c(c2c1)CCCCC3	-4%	-11%	i	i	i	35µM*

Source: PubChem
